Each structure is given as a SMILES string. Hit rate of the full screen: of about 52,000 compounds, about 4,300 (8.3%) were called active. The sample as a whole holds a higher share of actives than the screen did. Unmarked numbers belong to inactive results. No stated cut-off is given here; in the data, active means survival mostly below about 52% (no sharp cut-off); inactive means mostly above about 56%.

For the assay, the system named is DeltatarO mutant. Nature of the assay: growth inhibition of S. aureus wild type versus tarO mutant, primary screen, teichoic acid synthesis inhibitors, RN4220, OD600 (AID 463173). The note with it: OD600, 18 h, hits give low values, screened at 18.75 µg/mL (by protocol).
With `CCCC(=O)Nc1cccc(-c2nc3ncccc3o2)c1`, the survival was 66%.
In the case of `CN(C)c1ccc(C(CNS(=O)(=O)c2ccc(F)cc2)N2CCc3ccccc32)cc1` (centres undefined), the survival was 32% (active).
The figure for `Cc1ccc(NCc2cccn2-c2nnc(N3CCC(C(=O)NCCc4ccccc4)CC3)s2)cc1` is 68%; for `O=C(Nc1ccccc1C(F)(F)F)C1CCN(S(=O)(=O)Cc2ccccc2)CC1` it is 75%.
The value for `CCc1cccc2sc(N3CCN(C(=O)c4cc5ccccc5cc4OC)CC3)nc12` was 119%; that for `Cc1[nH]c2ccccc2c1C(c1ccccc1)c1ccc(Cl)s1` (centres undefined) was 0% (active).
The value for `O=C(NCCCN1CCOCC1)c1ccc2c(c1)N(Cc1ccccc1)C(=O)c1ccccc1S2` was 98%; that for `CCOC(=O)c1ccc(NC(=O)Cc2ccc(-n3c(CC)nc4cccnc43)cc2)cc1` was 68%.
In the case of `NNC(=O)C(Sc1n[nH]c(=O)[nH]c1=O)c1ccccc1` (centres undefined), the survival is 80%.
The value for `Cc1ccc(/C=C/c2nc3ccccc3n2S(=O)(=O)c2cccc(Cl)c2)cc1` was 77%; that for `Cc1ccc(-n2c(=O)c3oc4ccccc4c3n(CC(=O)Nc3ccc(F)c(Cl)c3)c2=O)cc1C` was 65%.
The value for `COC(=O)c1cc(NC(=O)[C@H](CCS(C)(=O)=O)N2Cc3ccccc3C2=O)cc(C(=O)OC)c1` was 86%; that for `CCSc1nsc(NC(=O)Nc2cccc(OC)c2)n1` was 96%; that for `O=C(CSc1c2c(nc3ccc(Cl)cc13)CCCC2)N1CCN(c2ccc(Cl)cc2)CC1` was 31% (active).
The figure for `Cc1cccc(-c2noc(CNC(=O)c3ccc(C)cc3C)n2)c1` is 37% (active).
Consider `Cc1cccc(C(=O)NCC(c2ccc3c(c2)OCO3)N2CCOCC2)c1` (centres undefined), for which the survival is 73%.
With `CC(Sc1nc(NC(C)(C)C)nc(N(C)C)n1)C(=O)Nc1ccccc1` (centres undefined), the survival is 68%.
With `COCCn1c(SCC(=O)c2c[nH]c3ccccc23)nc2cc(C(=O)NC(C)C)ccc2c1=O`, the survival was 55%.
`N#Cc1ccc(OC(=O)c2cc(-c3ccc4c(c3)OCCO4)on2)cc1`: the survival was 117%.
For the molecule `COC(=O)c1c(NC(=O)c2ccc(OC)cc2OC)sc2c1CCCCC2`, the survival was 47%.
With `Cc1ccc(C(=O)CC2(O)C(=O)N(CCc3ccccc3)c3ccc(Cl)cc32)cc1` (centres undefined), the survival is 17% (active).
The figure for `Cc1ccc(CCNC(=O)c2ccc(Nc3nc4ccccc4n4nnnc34)cc2)cc1` is 72%; for `CN(C)CCNC(=O)C(=O)NCC(c1cccnc1)N1CCN(c2ccccc2)CC1` (centres undefined) it is 54% (active); for `COc1ccc(Br)cc1C(=O)Nc1ccc(-c2nc3ncccc3o2)cc1C` it is 41%.
The figure for `COc1ccc(CCC(=O)NCCc2csc(-c3cccc(F)c3)n2)cc1` is 83%; for `CCCOc1ccc(NC(=O)CC2C(=O)N(c3ccc(C)cc3)C(=O)N2C(C)C)cc1` (centres undefined) it is 128%.
The value for `COc1ccc(C(=O)Nc2ccc(-c3nnc4n3CCCCC4)cc2)cc1OC` was 57%; that for `COc1ccc(-n2nnnc2SCC(=O)NCCc2ccccc2)cc1` was 53%.
With `Cc1nc(N)c(S(=O)(=O)c2ccccc2)c(Nc2ccc(Br)cc2)n1`, the survival is 87%.
The value for `CN(C)S(=O)(=O)N1CCC(n2c(C(F)(F)F)nc3cccnc32)CC1` was 94%.
The value for `Cc1ccc(-c2nc3cccnc3s2)cc1NC(=O)Cc1ccccc1` was 99%.
The figure for `COc1cc2[nH]c(=O)n(CCCCCC(=O)N3CCN(c4ccc(Cl)cc4)CC3)c(=O)c2cc1OC` is 67%; for `Cc1ccc(NC(=O)C2CCN(c3nc4ccccc4nc3C(F)(F)F)CC2)cc1F` it is 46% (active).
As for `COc1cc(Cl)c(C)cc1NS(=O)(=O)c1c(C)nc2sccn2c1=O`, the survival is 64% (active).
The figure for `CCc1ccccc1NC(=O)c1ccc(F)c(S(=O)(=O)N2CCN(c3cccc(Cl)c3)CC2)c1` is 88%; for `O=C(OCC1CCCO1)c1ccc2c(c1)N(Cc1ccc(F)cc1)C(=O)c1ccccc1S2(=O)=O` (centres undefined) it is 101%.
The figure for `O=C(C1CCN(c2ncnc3c2nc2n3CCCCC2)CC1)N1CCN(c2ccccc2)CC1` is 72%; for `COc1ccc(OC)c(S(=O)(=O)Nc2cc3c(C(C)=O)c(C)oc3c3ccccc23)c1` it is 52%; for `Cc1cc(Br)ccc1NC(=O)c1coc(=O)c2ccccc12` it is 90%.
The value for `O=C(CN1CCCN(Cc2cccc(F)c2)S1(=O)=O)Nc1ccc2c(c1)OCCO2` was 80%.
`Cc1ccc(C(=O)N2C(C)CCCC2C)c(Cl)c1` (centres undefined): the survival was 70%.
The figure for `CC1=NN(C(=O)c2ccccc2)C(C)(O)C1(C)C` (centres undefined) is 98%.
The value for `Cc1cc(NC(=O)c2ccc(NC(=O)CCS(=O)(=O)c3cccs3)cc2)ccc1Br` was 35% (active).
The value for `CCNc1nc(NCC)nc(N(n2cnnc2)S(=O)(=O)c2ccc(C)cc2)n1` was 1% (active).
Regarding `O=C(NCc1ccccc1)C(=O)NCC(c1cccs1)S(=O)(=O)c1cccs1` (centres undefined), the survival was 91%.
The value for `CCCN(C(=O)C1CC1)c1nnc(-c2ccc(Cl)cc2)s1` was 79%.
Turning to `COc1ccc(C(=O)Nc2ccc3oc(-c4ccc5ccccc5c4)nc3c2)cc1Br`, the survival is 63%.
The figure for `CCCn1c(=O)sc2cc(NC(=O)c3ccccc3OCC)ccc21` is 93%; for `Cc1ccc(NC(=O)Nc2cc3c(cc2N2CCCCC2)n(C)c(=O)n3C)cc1Cl` it is 99%.
Consider `Cc1cccc(C(=O)Nc2nnc(S(=O)(=O)N3CCOCC3)s2)c1`, for which the survival was 58%.
With `Cc1ccc(CNC(=O)Cn2c3ncccc3c(=O)n2-c2ccc(C)cc2)cc1`, the survival is 116%.
The figure for `Cc1ccc2oc(C(=O)Nc3c(C(=O)Nc4ccccc4)oc4ccccc34)cc(=O)c2c1` is 73%; for `CCOc1ccccc1NC(=O)C1CCN(S(=O)(=O)c2ccc3c(c2)CCCN3C(C)=O)CC1` it is 75%.
The figure for `CC1(C)CC(N=Cc2c(O)[nH]c(=O)[nH]c2=O)CC(C)(C)N1` is 85%; for `O=C(CCS(=O)(=O)c1cc(Br)cc2c1N(C(=O)C1CC1)CC2)N1CCN(c2ccccc2)CC1` it is 91%; for `Cc1ccc(Nc2nc(C)cs2)cc1` it is 82%.
The value for `CCn1c2ccccc2c2cc(CN3CCN(Cc4ccccc4Cl)CC3)ccc21` was -1% (active); that for `COc1cccc(C2CC(=O)Nc3c2c(=O)n(C)c2ncnn32)c1OC` (centres undefined) was 166%.
Consider `COc1ccc(CNC(=O)c2cc3c(-c4ccccc4F)nn(C)c3s2)cc1`, for which the survival is 61%.
With `CCNc1nc2ccccc2s1`, the survival was 72%.
The value for `COc1ccc(OC)c(CNC(=O)c2c3c(nc4ccccc24)C(=O)N(C2CCCCC2)C3)c1` was 93%.
The value for `Cc1ccc(C)c(NC(=O)c2cc(=O)c3cc(C)cc(C)c3o2)c1` was 70%; that for `COc1ccc(/C=C/C(=O)Nc2ccc3nc(N4CCCCC4)cc(C)c3c2)cc1OC` was 43% (active).
The figure for `Cc1ccc2nc(-c3ccc(Cl)c(NC(=O)COc4ccc(C(C)C)cc4)c3)oc2c1` is 42% (active); for `COc1ccc(C2CC(=O)c3c([nH]c(C(=O)OC4CCCCCC4)c3C)C2)cc1OC` (centres undefined) it is 81%; for `Cc1ccc2nc(-c3ccc(NC(=O)C(F)(F)F)cc3)sc2c1` it is 98%.
Take `CCOC(=O)c1cccc(NC(=O)c2cn(-c3cccc(OC)c3)c(=O)c3ccccc23)c1`: the survival is 60%.
The value for `CN(C)c1ccc(C(C(=O)NCC2CCCO2)N(C(=O)Cn2nnc3ccccc32)c2ccc3c(c2)OCO3)cc1` (centres undefined) was 90%; that for `COc1ccc(CC(=O)N(Cc2nc(-c3ccc(C)cc3)no2)C(C)C)cc1` was 31% (active).
On to `CCCCOc1ccc(C(=O)N(Cc2nc(-c3ccc(Cl)cc3)no2)C(C)C)cc1`, for which the survival was 59%.
The value for `COc1ccc(C)cc1NC(=O)N1CC(C)Sc2ccccc21` (centres undefined) was 55%; that for `CCc1ccc(OCC(=O)N(Cc2ccc(C(C)C)cc2)C2CCS(=O)(=O)C2)cc1` (centres undefined) was 23% (active); that for `Cc1ccc(CNCc2c(C(=O)O)n(Cc3ccccc3C)c3cc(C)ccc23)cc1` was 67%.
The figure for `CCCCC(CC)C(=O)Nc1nnc(C(C)C)s1` (centres undefined) is 91%.
Regarding `Fc1ccc(Cn2c(-c3cccc(Br)c3)nc3ccccc32)cc1`, the survival was 109%.
The value for `Cc1cccc(NS(=O)(=O)c2ccc3c(c2)[C@H]2C=CC[C@H]2[C@@H](c2ccc(F)cc2)N3)c1` was 39% (active); that for `CCn1nc(-c2ccccc2)c(-c2ccccc2)c(C(=O)Nc2ccc(S(N)(=O)=O)cc2)c1=O` was 66%; that for `COc1cccc2cc(C(=O)NCCc3c(C)[nH]c4ccc(Br)cc34)c(=O)oc12` was 121%.
The figure for `Cc1c(CC(=O)NCCc2ccccc2F)c(=O)oc2cc(O)c(Cl)cc12` is 59%; for `Cc1ccc(CCNC(=O)Cn2nc(C)c3c(C)n(-c4ccc(C)cc4)nc3c2=O)cc1` it is 79%; for `CC(C)Cn1c(N2CCN(C(=O)c3sc4ccccc4c3Cl)CC2)nc2ccccc21` it is 89%.
Consider `O=C(Nc1nc2n(n1)C(c1ccccc1)C=C(c1ccccc1)N2)c1ccc(Cl)c([N+](=O)[O-])c1` (centres undefined), for which the survival was 63%.
As to `NC(=O)CSc1nc2c(oc3ccccc32)c(=O)n1-c1ccccc1F`, the survival is 59%.
The figure for `CCCCOc1cccc(C2c3c(-c4cc(C)ccc4O)n[nH]c3C(=O)N2CCOC)c1` (centres undefined) is 10% (active); for `CC1CCC(NC(=O)C2(C)Cc3ccccc3C(=O)N2Cc2ccccc2Cl)CC1` (centres undefined) it is 48%.
Regarding `CCCCN(C)C(=O)C1CCCN(c2ncnc3onc(-c4ccc(F)cc4)c23)C1` (centres undefined), the survival is 77%.
On to `CCOC(=O)c1sc2ccccc2c1S(=O)(=O)Nc1cccc(C(F)(F)F)c1`, for which the survival is 63%.
The figure for `CN(Cc1ccco1)S(=O)(=O)c1nnc(NC(=O)c2cccc(Cl)c2)s1` is 5% (active); for `Cc1ccc(Cn2c(-c3ccccc3)nc3ccccc32)cc1` it is -2% (active); for `CCS(=O)(=O)NCC(c1ccco1)N1CCN(c2ccc(OC)cc2)CC1` (centres undefined) it is 91%.
The value for `O=c1c(=O)n(Cc2c(F)cccc2Cl)ccn1Cc1ccccc1` was 82%; that for `COC(=O)Cn1nc(C)c2c(C)n(-c3ccccc3)nc2c1=O` was 90%; that for `CCc1nnc2c3ccccc3nc(Nc3ccccc3OC)n12` was 57%.
The figure for `O=C(NCCc1ccccc1)c1cc(-c2ccc(Cl)c(Cl)c2)on1` is 57%.

These data come from PubChem BioAssay AID463173 (ICCB-Longwood Screening Facility, Harvard Medical School, 2010).
